19 compounds from PubChem BioAssay (Tox21) can be followed below.

Results filed as inconclusive are left out. Where a call stands in place of a potency, no number is given. The source made the active and inactive calls. The call rests on the fitted dose curve.
Potency means the concentration at half of the fitted maximal effect.

This assay can be described thus: qHTS assay to identify small molecule agonists of H2AX - cell viability counter screen (AID 1224847). Further: nearly all actives have a fitted effect of over 30% in size. To be noted: CHO-K1 viability, CellTiter-Glo luminescence, 3 h; series mostly up to 154 µM. The method in brief:
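Quantitative HTS viability measurement: CHO-K1 wild-type cells in serum (10% FBS) medium, short 3 hr drug exposure at 37C with 0.76% DMSO, CellTiter-Glo luminescent detection.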
On to `CCC[CH2][Sn]([CH2]CCC)([O]C(C)=O)[O]C(C)=O`, for which the Potency entry was “inactive”.
As for `[F][Sn]([c]1ccccc1)([c]1ccccc1)[c]1ccccc1`, the figure is 22.5 µM (active).
The value for `CC(=O)[O-].CC(=O)[O-].O.O.[Zn+2]` was “inactive”.
With `CO/N=C(\C(=O)OC)c1ccccc1CO/N=C(\C)c1cccc(C(F)(F)F)c1`, the Potency is 2.01 µM (active).
The value for `CNC(=O)/C=C(\C)OP(=O)(OC)OC` was “inactive”; that for `Nc1nc(N)c(N)c(N)n1` was “inactive”.
As to `Nc1ccccc1-c1ccccc1`, the Potency entry was “inactive”.
The value for `O.O.O.O=C([O-])[C@H]([O-])[C@@H]([O-])C(=O)[O-].O=C([O-])[C@H]([O-])[C@@H]([O-])C(=O)[O-].[K+].[K+].[Sb+3].[Sb+3]` was “inactive”.
With `O=S(=O)(NS(=O)(=O)C(F)(F)F)C(F)(F)F`, the Potency was 56.5 µM (active).
Turning to `O=C(NC(=O)c1ccccc1Cl)Nc1ccc(OC(F)(F)F)cc1`, the Potency result was “inactive”.
`O=C(N[C@H]1N=C(c2ccccc2F)c2cccc3c2N(CC3)C1=O)c1cc2ccccc2[nH]1`: the Potency result is “inactive”.
Regarding `c1ccc2nc(N3CCNCC3)ccc2c1`, the Potency entry was “inactive”.
Turning to `C[C@H]1[C@H](c2ccc(Cl)cc2)SC(=O)N1C(=O)NC1CCCCC1`, the Potency entry was “inactive”.
Take `CC(C)(C)c1ccc(OP(=O)(Oc2ccccc2)Oc2ccccc2)cc1`: the Potency result was “inactive”.
For the compound `Clc1ccc(C(c2ccc(Cl)cc2)C(Cl)Cl)cc1`, the Potency was 80 µM (active).
As for `Oc1cccc(Cl)c1Cl`, the entry is “inactive”; as for `CCOC(=O)Cc1ccccc1`, “inactive”.
Consider `CCC(OC(C)=O)C(CC(C)NC)(c1ccccc1)c1ccccc1` (centres undefined), for which the Potency is 128 µM (active).
The value for `CCC(C)c1cccc(C(C)CC)c1O` (centres undefined) was 35.7 µM (active).
